From PubChem BioAssay
The list is not random: actives were taken first. Their share in the collection is about 0.51%.
Tat export inh: E. coli Tat transport inhibition. AID 488895. E. coli MC4100 TorA-mCherry Tat export, fluorescence. actives 0.036% (n = 340,000). inhibition, % at 10 µM;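 active means mean replicate inhibition at least 50% and at least half of replicates individually reaching 50%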;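 further: exported cargo escapes ClpAP degradation while cytoplasmic cargo is degraded and loses fluorescence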
E coli growth-1: bacterial growth inhibition, counter-screen for AddAB inhibitors. actives 0.27% (n = 330,000). E. coli V3065 growth, OD600 absorbance, 18 h. inhibition, % at 11.9 µM. AID 449728;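 active means inhibition above the campaign's mean inhibition across all tested compounds plus 3 SD, cut at about 9.9% in these data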;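 further: uninfected addAB+ strain grown without phage in ampicillin broth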
phage Ecoli inh: E. coli growth loss with phage present; growth absorbance; inhibition, % at 11.9 µM; actives 0.26% (n = 360,000); AID 651602; in the data active means inhibition above about 11%
E coli growth-2: blocks Escherichia coli growth; OD600 absorbance (test concentration not listed); actives 0.21% (n = 330,000); OD600, 23 h; active compounds read low;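 active means OD600 absorbance below the run mean of sample wells minus 3.6 SD, in any replicate, cut at about 0.56 in these data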
AddAB inh: less growth of phage-infected E. coli with AddAB; AID 435030; actives 0.29% (n = 330,000); E. coli expressing H. pylori AddAB, absorbance growth; inhibition, % at 11.9 µM; in the data active means inhibition above about 12%
AddAB conf: confirmation screen: growth loss of phage-infected E. coli expressing H. pylori AddAB; shares compounds with AddAB inh; E. coli V3065 expressing H. pylori AddAB, T4 phage, OD; T4 phage with gene 2 nonsense mutations; inhibition, % at 11.9 µM; actives 64% (n = 880);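 active means mean inhibition above a set limit taken from the earlier primary screen, cut at about 13% in these data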;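 further: higher means less bacterial growth since AddAB block lets phage replicate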
RecBCD counter: AddAB counter-screen: growth loss of RecBCD+ E. coli infected with mutant T4 phage; shares compounds with AddAB inh; E. coli V66 + mutant T4 phage, OD growth; inhibition, % at 11.9 µM; actives 73% (n = 880);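 active means mean inhibition above the mean of solvent-only control wells plus 3 SD, cut at about 4% in these data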;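 further: optical density read after an 18 h incubation at 37 °C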
bact viab count: counter-screen: bacterial growth inhibition | inhibition, % at 11.9 µM | actives 35% (n = 880) | bacterial viability, absorbance (AddAB counterscreen) | shares compounds with AddAB inh; in the data active means inhibition above about 25%
RecBCD conf: confirmation: growth loss of phage-infected RecBCD+ E. coli (RecBCD inhibitor screen) | inhibition, % at 11.9 µM | E. coli V66 + T4 2- phage, growth OD | AID 651982 | actives 45% (n = 890) | shares compounds with phage Ecoli inh;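 active means mean inhibition over triplicates exceeding the hit threshold derived in the original primary screen, cut at about 11% in these data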
Ecoli viability: counter-screen for RecBCD inhibitors: inhibitors of bacterial viability; inhibition, % at 11.9 µM; shares compounds with phage Ecoli inh; actives 29% (n = 890); AID 651983; E. coli viability, absorbance (OD) growth; in the data active means inhibition above about 20%;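 further: E. coli strain V66 grown with compound alone and no phage infection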
AddAB counter: growth loss of phage-infected AddAB E. coli, RecBCD counter-screen; shares compounds with phage Ecoli inh; E. coli expressing H. pylori AddAB + T4 phage, OD growth; gene 2 mutant T4, recBCD-deleted host; inhibition, % at 11.9 µM; actives 45% (n = 890);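 active means mean inhibition above the solvent-only control wells' mean plus 3 SD, cut at about 22% in these data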;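 further: higher means less bacterial growth from phage killing when AddAB is blocked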
Hits are given with their value; i = inactive; nt = no result given.

SMILES | Tat export inh | E coli growth-1 | phage Ecoli inh | E coli growth-2 | AddAB inh | AddAB conf | RecBCD counter | bact viab count | RecBCD conf | Ecoli viability | AddAB counter
Oc1ccccc1N=Nc1nc(-c2ccccc2)c(-c2ccccc2)[nH]1 | i | 22 | 20 | nt | 28 | 21 | 16 | i | i | i | i
O=C(NN=Cc1ccc(OC(=O)c2ccccc2)c([N+](=O)[O-])c1)c1ccc(O)cc1 | nt | nt | nt | i | nt | nt | nt | nt | nt | nt | nt
Cc1cc(C)c(C)c(S(=O)(=O)N2CCC(C(=O)NNC(=O)c3ccccc3O)CC2)c1C | i | i | 12 | i | 15 | i | 8.1 | i | i | i | i
O=C(Nc1cccc([N+](=O)[O-])c1)c1cccc(C(=O)Nc2cccc([N+](=O)[O-])c2)c1 | i | i | i | nt | i | nt | nt | nt | nt | nt | nt
CNc1cccnc1C=NNC(N)=S | i | nt | i | nt | nt | nt | nt | nt | nt | nt | nt
COc1ccc(C2CC=C(C(=O)O)C(c3ccc(Cl)cc3)N2S(=O)(=O)c2ccc(C)cc2)cc1OC (centres undefined) | nt | nt | nt | i | nt | nt | nt | nt | nt | nt | nt
CCCCC(=O)NC(c1ccc(N(C)C)cc1)c1ccc2cccnc2c1O (centres undefined) | i | 35 | 23 | nt | 25 | 30 | 23 | i | 13 | i | i
Cc1cccc(C)c1OCc1cc(C(=O)N(C)Cc2nc3ccccc3[nH]2)no1 | i | 17 | 14 | i | 26 | 19 | 11 | i | i | i | 38
CC(C=NNC(=O)c1nnn(-c2nonc2N)c1CN1CCCCC1)c1ccccc1 (centres undefined) | nt | nt | nt | i | nt | nt | nt | nt | nt | nt | nt
NC(=S)n1[nH]c(-c2ccc([N+](=O)[O-])cc2)c(N=Nc2cccc(Cl)c2)c1=O | i | nt | i | i | nt | nt | nt | nt | nt | nt | nt
Cc1ccc(C(=O)Sc2cccccc2=O)cc1 | 82 | 52 | 62 | 0.14 | 51 | 64 | 61 | 61 | 78 | 81 | 89
CCOc1ccc(NC(=O)c2ccc(NC(=O)c3cn4c5c(c(N6CCN(C)CC6)c(F)cc5c3=O)OCC4C)cc2)cc1 (centres undefined) | 88 | 97 | 99 | 0.067 | 95 | 100 | 100 | 99 | 103 | 104 | 104
COc1ccc(/C=C2\SC(=O)N(CC(=O)NNC(=O)c3ccccc3O)C2=O)cc1OC | i | 18 | 16 | nt | 23 | 20 | 14 | i | i | i | i
CCC(=O)N1CCN(c2ccc(NC(=O)c3ccc([N+](=O)[O-])o3)cc2Cl)CC1 | i | nt | i | i | nt | nt | nt | nt | nt | nt | nt
O=C(NN=Cc1ccc(OC(=O)c2cccs2)cc1)c1ccc(F)cc1 | nt | nt | nt | i | nt | nt | nt | nt | nt | nt | nt
CCN(CC)CCNC(=O)c1cn(CC)c2cc(N3CCN(C)CC3)c(F)cc2c1=O | i | 98 | 96 | 0.056 | 100 | 99 | 100 | 98 | 65 | 102 | 100
Cc1cccc(CN(CC(=O)NN=Cc2cccs2)S(=O)(=O)c2ccc(Cl)cc2)c1 | nt | nt | nt | i | nt | nt | nt | nt | nt | nt | nt
O=C(N/N=C/c1c(O)ccc2ccccc12)c1cccc(C(F)(F)F)c1 | i | 22 | 18 | nt | 28 | 14 | 17 | i | i | i | i
COc1c(N2CCN(C(=S)NC3CC4CCC3C4)C(C)C2)c(F)cc2c(=O)c(C(=O)O)cn(C3CC3)c12 (centres undefined) | 64 | 99 | 99 | 0.092 | 99 | 102 | 101 | 101 | 101 | 103 | 103
CCCCC(=O)NC(c1ccccc1OC)c1ccc2cccnc2c1O (centres undefined) | i | 33 | 34 | i | 32 | 30 | 28 | 27 | 21 | 25 | 32
N#Cc1c(-c2ccccc2)ccn(Cc2cccc(Cl)c2)c1=O | i | 16 | 15 | i | 21 | 27 | 16 | i | i | i | i
